Laboratory results taken from PubChem BioAssay AID2314 (National Center for Advancing Translational Sciences (NCATS), 2010).
The campaign covered roughly 300,000 compounds. About 37,000 (12%) were called active. Many of the other results were omitted from the sample, so actives are more common in it than they were. A number with no mark means an inactive call. Cut-off read from the data, not from the text of the source: active = max response mostly above about 13% (no sharp cut-off); inactive = mostly below about 14%.

Assay: Cycloheximide Counterscreen for Small Molecule Inhibitors of Shiga Toxin; note: read at 38.3 µM for the half of the compounds with a filed dose; 0% is about no effect
Conditions: cell reporter, cycloheximide protein synthesis inhibition counterscreen; active compounds read high

Structure (SMILES)	max response
COc1ccc(/C=C(\C#N)C(=O)ONC2=NCCCCC2)cc1	9.41%
CCn1nc(C)c(NC(=O)/C=C/c2ccc(OC)c(COc3ccc(Br)cc3)c2)c1C	2.79%
O=C(/C=C/c1cccs1)c1cc(Cl)ccc1OC(=O)N1CCOCC1	23.9% (active)
COCCN(C(=O)C(C)C)c1nnc(-c2ccc(C(C)(C)C)cc2)s1	13.2%
Cc1nn(C)cc1S(=O)(=O)N1CCN(c2ccc(F)cc2)CC1	11.1%
O=C(N/N=C/c1cccc([N+](=O)[O-])c1)c1ccncc1	11% (active)
CC1CC2=C(CC1/C=N/NC(N)=S)C(C)(C)CCC2 (configuration not stated)	-1.08%
O=C(Nc1ccc(S(=O)(=O)Nc2nccs2)cc1)c1cccc(S(=O)(=O)N2CCOCC2)c1	-1.31%
Brc1ccc2ncnc(NCc3cccnc3)c2c1	8.06%
O=C(Cn1nc(CNc2ccc(Cl)cc2)[n+]2c1CCCCC2)c1ccc(Cl)cc1	11%
COc1ccc(CC(=O)NCC(=O)N/N=C/c2cc(Br)ccc2OC)cc1	-1.85%
Cn1cc(CCC(=O)NC2CC2)c2ccccc21	-2.88%
Fc1ccc(COc2ccc(-c3nnco3)cc2)cc1	52.6% (active)
CC(NC(=S)Nc1ccc(OC(F)F)cc1)c1ccc(F)cc1 (configuration not stated)	1.93%
COc1ccc(-c2ccc(C3C4C=CCCC4(C)C(=O)N3Cc3ccccc3)c(F)c2)cc1OC (configuration not stated)	12.4%
COc1ccc(NS(=O)(=O)c2ccc(Oc3c(C#N)cccc3C#N)cc2)cc1	5.34%
Cc1ccccc1N1CC(C(=O)Nc2ccc3c(c2)OCO3)CC1=O (configuration not stated)	15.7%
O=C(O)c1cccnc1NC1CCCC1	-2.86%
CCN(CCn1cccn1)Cc1nc(-c2ccc(C(=O)OC)cc2)no1	-4.94%
O=C(NNC(=S)Nc1ccc(Br)cc1Cl)c1ccco1	43.8% (active)
O=C(CN1CCN(C(=S)NC2CCCC2)CC1)Nc1ccc(Oc2ccccc2)cc1	-0.686%
C=CCSc1nc2c(c(=O)[nH]c(=O)n2C)n1Cc1ccccc1	-3.59%

Structure (SMILES)	max response
S=C(Nc1ccc(Br)cc1)NC1CCN(Cc2ccccc2)CC1	-1.87%
COc1cccc(Nc2nnc(SCC(=O)N3CC(C)OC(C)C3)s2)c1 (configuration not stated)	6%
COc1ccc(CNS(=O)(=O)c2ccc(-c3cnc(C4CC4)o3)cc2)cc1	-0.963%
O=[N+]([O-])c1ccc2oc(-c3cccc(O)c3)nc2c1	46.9% (active)
Cc1ccccc1NC(=O)CCNS(=O)(=O)c1ccc2[nH]c(=O)oc2c1	-2.26%
Cc1ccc(CNC(=O)C2(C(F)(F)F)C/C(=C\CCO)CCCO2)o1 (configuration not stated)	7.26%
C=CCn1c(SCc2ccccc2)nc2c1c(=O)[nH]c(=O)n2C	-1.99%
Cc1ccc(-c2nc(C#N)c(NCCCn3ccnc3)o2)cc1	16.7% (active)
COc1ccc(C(=O)CC(=O)c2ccc(C)cc2)c(O)c1	20% (active)
O=C(N/N=C/c1ccc([N+](=O)[O-])o1)c1cn(-c2ccccc2)nc1-c1ccc(F)cc1	10.8%
Cc1cccc(NC(=O)CSCC(=O)Nc2nnc(C3CC3)s2)c1	6.4%
CCn1c(=O)c(C(=O)NCc2ccc3c(c2)OCO3)c(O)c2ccccc21	-2.8%
COc1cccc2cc(C(=O)NCc3ccc(C)cc3)c(=N)oc12	3.84%
CC(C)(C)C(=O)CSc1nc2ccccc2o1	34.5% (active)
COc1ccc(-n2nc(C(=O)NCC(=O)N3CCC(C(N)=O)CC3)c3ccccc3c2=O)cc1OC	-3.96%
CCOC(=O)Nc1ccc2c(c1)N(C(=O)CCCl)c1ccccc1[S@]2=O	4.2%
CCOC(=O)NN1C(=O)c2ccccc2NC1c1ccccc1O (configuration not stated)	-0.209%
NC(=O)C1=C[C@H](c2csc3ccccc23)C[C@H](OCc2ccc(CO)cc2)O1	20.4% (active)
O=C(COC(=O)c1ccc(Cl)nc1)NCc1cccs1	-2.61%
O=C(COc1ccc2ccccc2c1)N1CCN(C(=O)c2cccs2)CC1	-3.04%
Nn1c(SCc2ccccc2)nnc1C1CCCCC1	38.2% (active)
O=C(Nc1ccccc1)c1ccccc1NC(=O)C(F)(F)F	11.2%

Structure (SMILES)	max response
COc1ccc(OC)c(NC(=O)CN(C)CCOc2ccc(Br)cc2)c1	-3.46%
O=C(Nn1cnc2ccccc2c1=O)c1ccc([N+](=O)[O-])cc1Cl	3.29%
Cc1cc(NS(=O)(=O)c2ccc(NC(=S)NC(=O)c3ccc(F)cc3Cl)cc2)no1	-1.71%
COCCCN1C(=O)c2ccc(C(=O)OCC(=O)NCc3ccccc3OC)cc2C1=O	-6.08%
CCOc1ccc(/C(O)=C2\C(=O)C(=O)N(c3ccc(OC)cc3)C2c2ccccc2[N+](=O)[O-])cc1 (configuration not stated)	45.2% (active)
Cc1nonc1C1CCCN1Cc1nc(-c2ccc(F)cc2F)oc1C (configuration not stated)	6.22%
COC(=O)c1ccc(CSc2nnc(N)s2)o1	12.5% (active)
COc1ccc(-c2cc(=O)c3c(O)cc(O[C@@H]4O[C@H](CO[C@@H]5O[C@@H](C)[C@H](O)[C@@H](O)[C@H]5O)[C@@H](O)[C@H](O)[C@H]4O)cc3o2)cc1O	-0.55%
O=C(COC(=O)c1ccc(S(=O)(=O)Nc2ccccc2)cc1)NCC1CCCO1 (configuration not stated)	-1.31%
COc1ccc(Cc2n[nH]c(=S)n2NC(=O)Nc2ccc(C)cc2)cc1	37.1% (active)
COc1cccc(C2c3[nH]c4ccccc4c3CCN2Cc2cccc(C)n2)c1 (configuration not stated)	-0.212%
CCOc1ccccc1N1C(=O)CC(Sc2nccc(C)n2)C1=O (configuration not stated)	0.743%
CCOc1ccc(-c2noc(CCC(=O)NC3CCCC3)n2)cc1OC	-5.32%
C=CCn1c(SCc2c(C(=O)OC)sc(N)c2C(=O)OC)nnc1-c1ccc(Cl)cc1	-1.63%
Cc1cc(C)c(S(=O)(=O)c2ccc(F)cc2C)c(=O)[nH]1	0.432%
Cc1ccccc1NC(=O)CSc1ccc2nnc(-c3ccccn3)n2n1	-1.54%
OCCC1CN(Cc2cnc(-c3ccccc3)s2)CCN1CCc1ccccc1 (configuration not stated)	-2.01%
COCCNc1ccc(-c2n[nH]c(=O)c3ccccc23)cc1[N+](=O)[O-]	-0.883%
Cc1nc2ccccc2c(=O)n1Cc1ccc([N+](=O)[O-])cc1	-1.56%
O=C(Nc1ccc(-n2cccn2)cc1)C1CCN(Cc2ccsc2)CC1	1.46%
CN(C)c1ccc(/C=N/Nc2cc(N3CCOCC3)nc(N3CCOCC3)n2)cc1	-1.93%
O=C(Nc1ccc(Br)cn1)c1ccc([N+](=O)[O-])cc1Cl	51.7% (active)

Structure (SMILES)	max response
CCN(C(=O)CSc1nnc(-c2ccncc2)o1)c1ccccc1	-2.4%
COc1ccc(OC)c(C(=O)c2ccc(C(=O)N3CCN(Cc4csc(C)n4)CC3)cc2)c1	-2.77%
COc1ccc(C2C(C(=O)N3CCN(c4ccc(OC)cc4)CC3)c3ccccc3C(=O)N2C)cc1 (configuration not stated)	-3.17%
CCN(CC)C(=O)Oc1ccc(OC(=O)N(CC)CC)cc1	19%
COC(=O)c1cc2c(N)c(C(=O)c3ccc(Cl)cc3)sc2nc1C(OC)OC	-3.14%
OCCNCCOc1ccc(Cl)c(Cl)c1	-2.06%
Cc1nc2ccc(S(=O)(=O)N(C)CC(=O)NC(C)c3ccccc3)cc2s1 (configuration not stated)	-0.483%
Cn1c(=O)c2c(-c3cccc(Br)c3)c(C#N)c(N)nc2n(C)c1=O	1.41%
COC(=O)C1=CN(Cc2ccc(OC)cc2)C=C(C(=O)OC)C1c1ccc(O)c(OC)c1	-3.7%
COc1cccc(NC(=O)CN(C)C(C)C(=O)Nc2ccc(C#N)cc2)c1 (configuration not stated)	11.8%
CCCNC(=O)CSc1nc(Cc2ccccc2)nc2ccccc12	-5%
Cc1cccc(C)c1NC(=O)CN1C(=O)C(C)Oc2ccccc21 (configuration not stated)	1.84%
CCc1nnc(NC(=O)C2CC(=O)N(c3ccc4c(c3)OCCO4)C2)s1 (configuration not stated)	6.49%
Cc1ccc(Cc2nc(-c3cccc(C)c3)no2)cc1	31.8% (active)
CN1CCN(Cc2c(C(=O)N3CCc4ccccc4C3)nc3ccc(Cl)cn23)CC1	-1.69%
CCC(C)(C)n1nnnc1CN1CCN(c2nc3ccc(C)cc3cc2C#N)CC1	-1.82%
CN(C)CCCN(C(=O)c1ccc(S(=O)(=O)N2CCCCCC2)cc1)c1nc2ccc(Br)cc2s1	11.5% (active)
COc1cc(OC)c(NC(=O)C2CCCN2C(=O)OCc2ccccc2)cc1Cl (configuration not stated)	-2.36%
COc1cc(-c2nn3c(-c4cccc(C)c4)nnc3s2)cc(OC)c1OC	-2.72%
Cc1ccc(O)c(NC(=O)c2cc(-c3ccco3)on2)c1	17.2% (active)
Cc1ccc(-n2ncc3c2CC(C)(C)CC3NC(=O)CCc2cnn(C)c2)cc1 (configuration not stated)	-4.22%
